Assay [1] can be described thus: blockers of polyQ-driven CASP3 activation – cell-based (AID 1583). The following applies: polyglutamine-induced caspase-3 activation, cell assay; stronger effect = higher value;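 tested at 10 µM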.
The nature of assay [2]: yeast 75Q aggregation reduction – 75Q-TubU reporter (AID 1593). The following applies: Yeast 75Q polyglutamine aggregation reporter.
Assay [3] can be described thus: restoration of touch response, mutant HTT neurons – whole organism, C. elegans mechanosensory neurons, N-terminal huntingtin (AID 1599). The following applies: C. elegans polyQ-huntingtin mechanosensory neurons, stronger effect = higher value.
Assay [4] can be described thus: blockers of cytochrome c efflux from mitochondria – biochemical, purified mitochondria (AID 1603).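 Further: mouse liver mitochondria challenged with calcium chloride; signal normalized to the plate average as 100%.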 The conditions noted are these: stronger effect = lower value.
Assay [5] in a line: polyglutamine aggregate formation blockers (AID 1604). The conditions noted are these: polyglutamine-induced protein aggregation inhibition assay; stronger effect = higher value; tested at 2.5 µM.
A short description of assay [6]: glutamate transport activators, MN-1 cells, MN-1 cell line (AID 1612).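 Further: tested at 1 µM final; 0% = mean of DMSO vehicle wells on each plate; positive means more glutamate uptake than control and negative means less.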 The following applies: MN-1 motor neuron cells, stronger effect = higher value.
Assay [7] can be described thus: GFP-Q80 aggregate reduction, neuronal-like cells, cell-based, NGF-treated PC12, GFPQ80 (AID 1614).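 Further: lower means fewer inclusions and 0 means no inclusions at all.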 The conditions noted are these: PC12 NGF-treated GFP-polyQ80 inclusion reduction.
Assay [8] can be described thus: 75Q-TubH aggregate inhibition, S. cerevisiae, yeast (AID 1616). The conditions noted are these: S. cerevisiae 75Q-TubH polyglutamine aggregation suppression; stronger effect = higher value.
Assay [9] in a line: P. berghei load reduction in hepatocytes – cell-based, HepG2, luciferase luminescence, HepG2 viability, primary screen (AID 624349; in the data active means parasite load remaining mostly below about 12%, no sharp cut-off; inactive means mostly above about 10%;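 further: 100% = mean of DMSO negative control wells on the same plate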). The following applies: P. berghei liver stage in HepG2, luciferase luminescence, concentration not given here; parasite load remaining: stronger effect = lower value; viability: measured here: HepG2 viability without parasites.
Assay [10] concerns Aerobactin synthetase IucA (Klebsiella pneumoniae hvKP1). Description: IucA enzyme inhibition, primary screen, biochemical, Spectrum library (AID 1346200).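 Further: 100% = wells without compound and 0% = wells lacking enzyme.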 The following applies: malachite green pyrophosphate, A620, at 8 µM, stronger effect = lower value.
Assay [11] is described as follows: viability loss with induced miR-34 in A549 – imaging, A549 dox-inducible miR-34, nuclei and caspase counts, primary screen (AID 1347080;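 active means compounds whose cell count with miR-34 switched on is under 0.7 times the count with it off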). The conditions noted are these: A549 miR-34 inducible, Hoechst nuclei count, 48 h.
Assay [12] relates to Aerobactin synthetase IucA (Klebsiella pneumoniae, hypervirulent). Nature of the assay: biochemical IucA inhibition screen of LOPAC library by absorbance (AID 1346212).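 Further: 100% = no compound wells and 0% = no enzyme wells.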 The following applies: IucA enzyme assay, absorbance (OD) readout; stronger effect = lower value;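 tested at 8 µM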.
For assay [13], the target named is Mitogen-activated protein kinase 7 (Homo sapiens) (UniProt Q13164). Nature of the assay: Gal4-ERK5 driven luciferase induction – cell-based, HTS, primary screen (AID 1508626;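 active means luciferase signal above three times the same-plate solvent-only control wells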;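 further: luciferase driven by Gal4-ERK5 fusion binding five Gal4 sites before minimal TATA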). The conditions noted are these: HeLa Gal4-ERK5 transactivation, 18 h, at 5 µM, stronger effect = higher value.
Sequence of Mitogen-activated protein kinase 7 (Homo sapiens) (Q13164 whole entry, looked up, the tested form may be a part): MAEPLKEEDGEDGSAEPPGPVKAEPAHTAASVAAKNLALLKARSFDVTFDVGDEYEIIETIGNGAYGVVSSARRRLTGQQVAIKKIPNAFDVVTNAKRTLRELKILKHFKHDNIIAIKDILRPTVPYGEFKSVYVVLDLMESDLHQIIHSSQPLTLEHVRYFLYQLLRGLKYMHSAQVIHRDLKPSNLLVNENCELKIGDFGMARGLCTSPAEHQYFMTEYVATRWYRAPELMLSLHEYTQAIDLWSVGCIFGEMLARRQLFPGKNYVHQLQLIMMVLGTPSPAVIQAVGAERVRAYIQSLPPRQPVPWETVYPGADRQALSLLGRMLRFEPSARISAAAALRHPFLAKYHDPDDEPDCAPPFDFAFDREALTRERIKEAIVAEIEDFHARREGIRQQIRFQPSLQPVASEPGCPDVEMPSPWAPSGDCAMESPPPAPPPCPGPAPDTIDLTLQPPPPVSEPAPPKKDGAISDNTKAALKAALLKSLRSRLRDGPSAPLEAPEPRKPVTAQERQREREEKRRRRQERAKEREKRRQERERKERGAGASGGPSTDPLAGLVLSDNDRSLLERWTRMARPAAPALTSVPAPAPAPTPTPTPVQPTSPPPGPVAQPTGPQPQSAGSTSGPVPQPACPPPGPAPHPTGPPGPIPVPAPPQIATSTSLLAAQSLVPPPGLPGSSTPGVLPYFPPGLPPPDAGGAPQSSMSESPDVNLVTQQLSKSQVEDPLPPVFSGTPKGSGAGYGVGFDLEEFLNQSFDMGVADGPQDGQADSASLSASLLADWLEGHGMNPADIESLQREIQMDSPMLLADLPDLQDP
The nature of assay [14]: compounds altering viability of human ES cells (AID 493140).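 Further: cells exposed to compounds for four days before counting.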 The following applies: human embryonic stem cell survival screen; stronger effect = higher value.
In assay [15] the target is ATP-dependent translocase ABCB1 (Homo sapiens) (UniProt P08183). Description: P-glycoprotein substrate transport blockade – cell-based (AID 377; in the data active means fluorescence slope change above about 50%). The conditions noted are these: MDR1-expressing cells, fluorescent substrate accumulation slope; stronger effect = higher value; concentration not given here.
Sequence of ATP-dependent translocase ABCB1 (Homo sapiens) (P08183 whole entry, looked up): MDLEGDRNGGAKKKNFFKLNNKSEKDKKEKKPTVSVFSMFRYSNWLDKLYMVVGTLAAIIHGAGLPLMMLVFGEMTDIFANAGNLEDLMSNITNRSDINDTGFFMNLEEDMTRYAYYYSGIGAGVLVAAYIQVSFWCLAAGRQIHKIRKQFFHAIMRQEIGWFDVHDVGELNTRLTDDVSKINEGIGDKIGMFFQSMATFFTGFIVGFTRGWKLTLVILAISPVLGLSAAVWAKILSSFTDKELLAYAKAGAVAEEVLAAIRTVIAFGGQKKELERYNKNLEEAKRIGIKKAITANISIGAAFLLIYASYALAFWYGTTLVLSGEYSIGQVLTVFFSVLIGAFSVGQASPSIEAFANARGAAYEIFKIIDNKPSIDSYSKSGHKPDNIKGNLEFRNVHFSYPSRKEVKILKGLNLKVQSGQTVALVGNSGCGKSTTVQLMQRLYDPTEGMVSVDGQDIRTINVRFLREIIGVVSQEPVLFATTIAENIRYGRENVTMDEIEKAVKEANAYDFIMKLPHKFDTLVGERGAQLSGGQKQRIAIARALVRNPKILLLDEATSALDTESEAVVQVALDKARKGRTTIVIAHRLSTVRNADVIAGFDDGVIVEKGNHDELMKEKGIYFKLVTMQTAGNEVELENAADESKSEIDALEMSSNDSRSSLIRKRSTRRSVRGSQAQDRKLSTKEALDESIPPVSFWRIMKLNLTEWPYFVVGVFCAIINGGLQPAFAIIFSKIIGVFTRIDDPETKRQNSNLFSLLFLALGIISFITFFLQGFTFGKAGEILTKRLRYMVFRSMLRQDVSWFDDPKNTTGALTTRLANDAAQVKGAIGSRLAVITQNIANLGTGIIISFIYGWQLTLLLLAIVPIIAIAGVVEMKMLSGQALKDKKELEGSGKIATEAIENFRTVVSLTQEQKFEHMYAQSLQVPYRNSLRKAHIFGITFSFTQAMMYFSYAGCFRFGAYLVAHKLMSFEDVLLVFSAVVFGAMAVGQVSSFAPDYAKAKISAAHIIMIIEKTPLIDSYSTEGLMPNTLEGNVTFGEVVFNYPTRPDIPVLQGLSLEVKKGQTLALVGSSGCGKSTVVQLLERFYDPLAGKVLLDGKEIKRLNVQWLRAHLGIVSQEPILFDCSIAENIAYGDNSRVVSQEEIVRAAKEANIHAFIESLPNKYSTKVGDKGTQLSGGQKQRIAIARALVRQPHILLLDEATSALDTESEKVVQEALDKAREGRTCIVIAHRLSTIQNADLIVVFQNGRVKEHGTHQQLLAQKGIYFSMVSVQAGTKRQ
[16] abbreviates: measured here: relative caspase fold change +Dox/-Dox.
Setting [17] is: measured here: total cells with miR-34 induction, stronger effect = lower value.
[18] abbreviates: measured here: total cells without miR-34 induction.

As a reminder, the inhibition is the relative decrease from the control value, in per cent. As a reminder, the viability is a read-out of living cells in per cent, often relative to untreated cells. The remaining activity is the signal under treatment as a percentage of the control signal.

Molecules are shown by their SMILES. Several values for one entry are separate records, joined by “and”; a condition that tells them apart may be missing. Equal values may be shown once. Records with an inconclusive call do not appear. For some of these results: Potency and affinity values are given separately. Where a structure was tested more than once in an assay, its records may differ in their call. Activity calls are given as the source filed them. Unless noted, how the calls were made is not given here.

With `O=C1CC2OCC=C3CN4CC[C@]56c7ccccc7N1C5[C@H]2[C@H]3CC46` (some centres not stated), the inhibition in [1] was -12.5%. Also, in assay [2], the score is 1.28. In [3], this compound yielded a rescue above control of -0.21. Also, the cytochrome c release ratio in assay [4] is 1. The compound also returned an inhibition of aggregation in assay [5] of 70.4%. In addition, the glutamate uptake change in [6] is -17.6%. This compound also registered an inclusion score in assay [7] of 1. The compound further registered an aggregation suppression score in assay [8] of 0.688. Also, the parasite load remaining in [9] was 113% (inactive) and 54.7% (inactive). The viability in [9] was 71.9% and 95.5%. Further, in [10], the activity remaining is 121% (inactive). Besides, the figures for the fold change in [11] (stronger effect = lower value) and in assay [11] (setting [16]) were 0.917 (inactive) and 1.82, respectively. Further, the cell count is 11700 in [11] (setting [17]) and 12700 in [11] (setting [18]).

As for `O=C1OCCN1/N=C/c1ccc([N+](=O)[O-])o1`, the parasite load remaining in assay [9] is 1.08% (active) and 4.96% (inactive). Also, the viability in [9] is 58.1% and 96.5%. In addition, the activity remaining in assay [10] is 104% (inactive). In addition, the fold change is 0.857 (inactive) in assay [11] (stronger effect = lower value, cell number ratio, induced over uninduced) and 1.85 in assay [11] (setting [16]). Besides, the cell count was 9350 in assay [11] (setting [17]) and 10900 in assay [11] (setting [18]).

Turning to `C[C@@H]1CC[C@@]2(NC1)O[C@H]1C[C@H]3C4CC=C5C[C@@H](O)CC[C@]5(C)C4CC[C@]3(C)C1[C@@H]2C` (some centres not stated), in assay [9], the parasite load remaining was 57% (inactive) and the viability amounted to 93.1%. For the same compound, in [10], the activity remaining is 118% (inactive).

For the compound `CCCn1c(=O)c2[nH]c(-c3ccc(S(=O)(=O)O)cc3)nc2n(CCC)c1=O`, the remaining activity in assay [12] is 111% (inactive).

For `COc1ccccc1N1CCN(CCCNc2cc(=O)n(C)c(=O)n2C)CC1`, the remaining activity in [12] is 97% (inactive).

In the case of `NC(=Nc1ccccc1)NC(=O)c1nc(Cl)c(N)nc1N`, in [12], the remaining activity is 105% (inactive).

For `O=C(OCCN1CCCCC1)c1c[nH]c2ccccc12`, in assay [12], the remaining activity was 102% (inactive).

As for `COc1ccc2c(c1)[C@]13CCCC[C@H]1[C@H](C2)N(C)CC3`, the inhibition in [1] was -11.5%. Also, the score in [2] came out at 1.32. The compound also had a rescue above control in assay [3] of -2.69. Besides, the cytochrome c release ratio in assay [4] worked out at 0.98. The same compound returned an inhibition of aggregation in [5] of 78.2%. Further, the glutamate uptake change in assay [6] stood at 6.18%. In assay [7], this compound displayed an inclusion score of 2. The aggregation suppression score in assay [8] came out at 1.29. Also, in assay [9], the parasite load remaining was 84.3% (inactive) and the viability turned out to be 71.2%. Also, in [10], the activity remaining was 115% (inactive).

In the case of `CO[C@H]1[C@H](O)[C@H](O[C@H]2CC[C@]3(C)C4CC[C@]5(C)C(C6=CC(=O)OC6)CC[C@]5(O)C4CC[C@@H]3C2)O[C@@H](C)[C@@H]1O` (some centres not stated), the score in assay [2] turned out to be 1.23. In addition, the rescue above control in [3] was -1.89. Also, the cytochrome c release ratio in assay [4] came out at 0.83. In assay [5], this compound gave an inhibition of aggregation of 94.4%. In addition, the glutamate uptake change in [6] is -17.6%. The inclusion score in [7] worked out at 2. This compound also registered an aggregation suppression score in [8] of 1.46. Besides, the activity remaining in [10] was 93.6% (inactive).

`CC1(C)C2C[C@@H](O)[C@]3(C)C(CC[C@@]4(C)[C@H](c5ccoc5)OC(=O)[C@H]5O[C@]543)[C@@]2(C)[C@@H](O)C[C@H]1O` (some centres not stated): in [10], the activity remaining is 124% (inactive). The luciferase signal in [13] was 32 AU (inactive).

`C[C@]12CCC3C(CC[C@H]4CC(=O)CC[C@]34C)C1CCC2=O` (some centres not stated): in assay [9], the parasite load remaining is 63.7% (inactive) and the viability was 96.1%. In assay [10], the activity remaining was 94.5% (inactive).

In the case of `C[C@@H]1CC[C@H]2[C@@H](C)C(=O)O[C@@H]3OC4(C)CC[C@@H]1[C@]32OO4`, the inhibition in [1] was determined as 18.8%. Also, the score in assay [2] was 0.49. For the same compound, the rescue above control in assay [3] amounted to 21.4. In addition, the cytochrome c release ratio in assay [4] was 1.15. In assay [5], this compound gave an inhibition of aggregation of 79.2%. In assay [6], the glutamate uptake change came out at 20.6%. The compound also returned an inclusion score in [7] of 2. The aggregation suppression score in assay [8] worked out at 0.15. Further, the survival in assay [14] is 4.67 (inactive). Also, in [9], the parasite load remaining is 71.2% (inactive) and the viability was 72.2%. Besides, the activity remaining in [10] is 86.3% (inactive).

Turning to `CC[C@]12CCCN3CCc4c(n(c5ccccc45)[C@](O)(C(=O)OC)C1)[C@@H]32`, the survival in [14] was 6.25 (inactive). Also, in assay [10], the activity remaining is 115% (inactive).

Turning to `C[C@@H]1C(=O)OC2[C@H](O)C34[C@@H]5OC(=O)[C@@]3(O[C@@H]3OC(=O)[C@H](O)[C@@]34[C@H](C(C)(C)C)[C@H]5O)[C@]21O` (some centres not stated), in assay [9], the parasite load remaining is 84.4% (inactive) and the viability is 70.9%. Also, the activity remaining in assay [10] was 116% (inactive).

Regarding `C=C1C2CC[C@H]3[C@]4(C)C[C@H](OC5OC(CO)C(OS(=O)(=O)O)C(OS(=O)(=O)O)C5OC(=O)CC(C)C)C[C@@H](C(=O)O)[C@H]4CC[C@]3(C2)[C@H]1O` (some centres not stated), the fluorescence slope change in [15] is 23.6% (inactive). For the same compound, the inhibition in assay [1] came out at 13.1%. Also, the score in assay [2] is 1.67. This compound gave a rescue above control in [3] of -8.48. In addition, the cytochrome c release ratio in assay [4] amounted to 1.3. In [5], this compound came in with an inhibition of aggregation of 74.7%. In assay [6], the glutamate uptake change was 4.94%. This compound also yielded an inclusion score in [7] of 2. The aggregation suppression score in [8] is 1.68. Further, the survival in assay [14] was 8.25 (inactive). Moreover, the activity remaining in assay [10] is 102% (inactive). Besides, the luciferase signal in assay [13] was 160 AU (inactive).
